From PubChem BioAssay
Values joined by “and” are separate entries in the source; they are usually repeats but may differ in a detail not shown here. Equal values may be shown once. Active and inactive are the calls of the source.

Assays:
[1] = system: PRMT1 (protein arginine N-methyltransferase 1); assay: small molecules binding arginine methyltransferase PRMT1 – biochemical, small-molecule microarray, 635 nm fluorescence, primary screen (AID 1088); details: higher = more signal;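 also: binding of Prmt1 protein to compounds spotted on small-molecule microarray slides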
[2] = growth effects on S. cerevisiae YJM789 – YJM789 clinical isolate, OD600, 24 h, basal, primary screen (AID 1089); details: higher = more signal, called active from +8 up or from −8 down;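 also: growth of clinical yeast isolate S. cerevisiae YJM 789 seeded 1000 cells per well; test concentration not given here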
[3] = S. pombe growth modifiers, basal conditions – strain 972, OD600, 24 h, no modulator, primary screen (AID 1090);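 also: basal condition with compound alone and no growth modifier present; test concentration not given here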; details: S. pombe 972 growth, higher = more signal, called active from +8 up or from −8 down
[4] = budding yeast growth modifiers under rapamycin – strain BY4716, OD600, 96 h, primary screen (AID 1091); also: test concentration not given here; details: S. cerevisiae BY4716 + rapamycin, higher = more signal, called active from +8 up or from −8 down
[5] = target: Torsin-1A-interacting protein 2 (Homo sapiens) (UniProt Q8NFQ8); assay: small molecules binding lysate-expressed LULL1 – cell lysate, human LULL1 lysate, 635/667 nm fluorescence, primary screen (AID 1092); details: small-molecule microarray, hLULL1 lysate binding, 635 nm fluorescence; higher = more signal;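 also: probe is lysate of COS7 cells overexpressing human LULL1; score merges per-feature 667 nm fluorescence with signal-to-noise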
Torsin-1A-interacting protein 2 (Homo sapiens), sequence (Q8NFQ8 whole entry, looked up): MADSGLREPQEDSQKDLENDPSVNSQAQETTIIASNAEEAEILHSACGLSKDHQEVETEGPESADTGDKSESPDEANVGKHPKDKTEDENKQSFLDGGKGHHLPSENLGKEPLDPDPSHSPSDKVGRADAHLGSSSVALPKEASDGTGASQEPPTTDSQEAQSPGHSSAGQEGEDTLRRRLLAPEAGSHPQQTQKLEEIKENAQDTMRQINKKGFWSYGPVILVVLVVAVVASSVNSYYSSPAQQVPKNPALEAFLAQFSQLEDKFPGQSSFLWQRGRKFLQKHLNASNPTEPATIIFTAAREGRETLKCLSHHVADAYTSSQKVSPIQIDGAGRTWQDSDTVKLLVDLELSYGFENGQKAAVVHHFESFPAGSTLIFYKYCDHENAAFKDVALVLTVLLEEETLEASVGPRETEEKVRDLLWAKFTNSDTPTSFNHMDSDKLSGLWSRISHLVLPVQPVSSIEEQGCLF

[6] = optical density change of DRC41 E. coli – strain DRC41, OD650, 24 h, E. coli filamentation project, primary screen (AID 1093);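 also: MC1000 strain lacking acrAB efflux and sulA so SOS filamentation is blocked; test concentration not given here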; details: E. coli DRC41 growth, higher = more signal, called active from +8 up or from −8 down
[7] = probe aLefty2 binding to arrayed compounds – biochemical, biotinylated probe, 635/667 nm fluorescence, primary screen (AID 1094); details: small-molecule microarray, higher = more signal;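 also: score merges spot fluorescence near 667 nm with spot signal-to-noise ratio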
[8] = system: Noggin (protein binding on small-molecule microarray); assay: small molecules binding Noggin protein – biochemical, 635/667 nm fluorescence, primary screen (AID 1095); details: 635 nm fluorescence, higher = more signal;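 also: score merges 667 nm feature fluorescence with signal to noise over triplicate slides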
[9] = target: Neurogenic locus notch homolog protein 3 (Homo sapiens) (UniProt Q9UM47); assay: small molecules binding NOTCH3 protein – biochemical, 635/667 nm fluorescence, primary screen (AID 1096); details: small-molecule microarray, 635 nm fluorescence, higher = more signal
Neurogenic locus notch homolog protein 3 (Homo sapiens), sequence (Q9UM47 whole entry, looked up): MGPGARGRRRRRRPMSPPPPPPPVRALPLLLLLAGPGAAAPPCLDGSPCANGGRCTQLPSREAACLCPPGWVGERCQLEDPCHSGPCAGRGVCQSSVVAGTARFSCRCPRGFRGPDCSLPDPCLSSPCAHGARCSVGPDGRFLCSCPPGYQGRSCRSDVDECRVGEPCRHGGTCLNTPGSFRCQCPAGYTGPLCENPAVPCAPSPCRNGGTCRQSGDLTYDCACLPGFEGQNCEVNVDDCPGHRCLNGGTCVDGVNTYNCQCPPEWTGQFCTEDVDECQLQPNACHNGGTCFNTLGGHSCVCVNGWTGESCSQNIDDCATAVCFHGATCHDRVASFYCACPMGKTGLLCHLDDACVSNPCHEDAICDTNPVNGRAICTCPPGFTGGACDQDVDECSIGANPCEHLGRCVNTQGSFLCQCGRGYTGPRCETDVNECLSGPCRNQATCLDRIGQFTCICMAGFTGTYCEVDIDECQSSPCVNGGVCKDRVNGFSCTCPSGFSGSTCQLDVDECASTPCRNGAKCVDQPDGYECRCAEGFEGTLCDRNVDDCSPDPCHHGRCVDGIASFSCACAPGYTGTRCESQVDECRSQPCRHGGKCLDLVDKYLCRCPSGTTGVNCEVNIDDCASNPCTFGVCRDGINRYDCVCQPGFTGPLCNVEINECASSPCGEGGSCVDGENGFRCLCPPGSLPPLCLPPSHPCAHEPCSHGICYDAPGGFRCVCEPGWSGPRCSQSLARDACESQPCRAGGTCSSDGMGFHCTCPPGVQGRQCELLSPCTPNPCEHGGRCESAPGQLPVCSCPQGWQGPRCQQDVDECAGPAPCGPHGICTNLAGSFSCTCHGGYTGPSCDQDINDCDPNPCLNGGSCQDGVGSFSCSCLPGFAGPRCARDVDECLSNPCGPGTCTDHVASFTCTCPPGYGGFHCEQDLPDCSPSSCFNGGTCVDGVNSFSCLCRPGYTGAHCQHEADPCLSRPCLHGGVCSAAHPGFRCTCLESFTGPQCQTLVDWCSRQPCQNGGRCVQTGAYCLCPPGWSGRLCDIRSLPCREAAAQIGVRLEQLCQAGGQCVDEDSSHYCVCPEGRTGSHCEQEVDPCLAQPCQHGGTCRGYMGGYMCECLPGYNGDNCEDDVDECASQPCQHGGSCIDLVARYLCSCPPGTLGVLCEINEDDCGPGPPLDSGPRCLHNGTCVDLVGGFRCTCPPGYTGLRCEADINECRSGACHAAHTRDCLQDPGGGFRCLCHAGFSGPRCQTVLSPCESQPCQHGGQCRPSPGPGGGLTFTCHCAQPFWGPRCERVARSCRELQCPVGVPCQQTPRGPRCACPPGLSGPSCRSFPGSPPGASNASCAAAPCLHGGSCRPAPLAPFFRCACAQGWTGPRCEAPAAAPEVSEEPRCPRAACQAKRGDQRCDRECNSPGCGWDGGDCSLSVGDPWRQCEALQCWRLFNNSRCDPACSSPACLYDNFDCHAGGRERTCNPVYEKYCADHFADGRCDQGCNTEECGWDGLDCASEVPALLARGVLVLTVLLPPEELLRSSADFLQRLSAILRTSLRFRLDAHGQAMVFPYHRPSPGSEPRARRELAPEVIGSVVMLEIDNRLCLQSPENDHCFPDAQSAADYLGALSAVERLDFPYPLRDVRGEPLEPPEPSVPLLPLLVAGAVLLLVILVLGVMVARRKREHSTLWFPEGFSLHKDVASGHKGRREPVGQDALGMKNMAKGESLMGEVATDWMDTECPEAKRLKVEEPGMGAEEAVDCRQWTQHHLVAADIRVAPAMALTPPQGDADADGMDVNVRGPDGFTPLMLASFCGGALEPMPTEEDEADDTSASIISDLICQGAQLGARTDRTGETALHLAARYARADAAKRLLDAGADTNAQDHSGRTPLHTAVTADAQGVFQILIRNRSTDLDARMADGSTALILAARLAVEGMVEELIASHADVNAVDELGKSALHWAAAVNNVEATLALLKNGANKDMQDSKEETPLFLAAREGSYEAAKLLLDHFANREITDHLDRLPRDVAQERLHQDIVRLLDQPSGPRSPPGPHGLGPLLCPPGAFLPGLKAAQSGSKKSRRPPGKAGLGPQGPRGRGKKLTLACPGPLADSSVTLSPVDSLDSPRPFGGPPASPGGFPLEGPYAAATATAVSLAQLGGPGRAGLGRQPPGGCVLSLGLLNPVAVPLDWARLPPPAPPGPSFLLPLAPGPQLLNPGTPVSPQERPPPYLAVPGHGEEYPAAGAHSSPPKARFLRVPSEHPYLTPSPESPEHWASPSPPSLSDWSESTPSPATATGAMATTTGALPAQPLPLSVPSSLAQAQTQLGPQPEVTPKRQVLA

[10] = probe aEGFR binding to arrayed compounds – biochemical, biotinylated probe, 635/667 nm fluorescence, primary screen (AID 1097); details: small-molecule microarray, higher = more signal;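 also: probe is a biotinylated anti-EGFR antibody binding compounds printed on slides; score combines fluorescence near 667 nm and signal to noise of each spot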
[11] = system: Plasmodium falciparum Sir2 (PF13_0152, Sir2A); assay: Plasmodium falciparum Sir2A binding compounds – biochemical, small-molecule microarray, 635 nm fluorescence, primary screen (AID 1098); details: fluorescence 635 nm, higher = more signal;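 also: score merges spot fluorescence intensity with its signal-to-noise ratio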
[12] = probe aDKK1 binding to arrayed compounds – biochemical, biotinylated probe, 635/667 nm fluorescence, primary screen (AID 1099); details: small-molecule microarray, higher = more signal;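 also: score merges 667nm spot fluorescence with signal to noise across triplicate slides; reference of the scale not given here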
[13] = probe aCHRDL2 binding to arrayed compounds – biochemical, biotinylated probe, 635/667 nm fluorescence, primary screen (AID 1100); details: small-molecule microarray, higher = more signal
[14] = change in splice reporter luminescence, either direction, cell-based, HEK293, spliceosome inhibition project, primary screen (AID 1101); details: HEK293 splicing luciferase reporter, 24 h, higher = more signal, called active from +8 up or from −8 down;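 also: HEK293 cells carrying a splicing-competent luciferase reporter gene; test concentration not given here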
[15] = target: Fibroblast growth factor 10 (Homo sapiens) (UniProt O15520); assay: compounds binding fibroblast growth factor 10 – biochemical, small-molecule microarray, 635 nm fluorescence, primary screen (AID 1102); details: FGF10 binding, fluorescence 635 nm, higher = more signal
Fibroblast growth factor 10 (Homo sapiens), sequence (O15520 whole entry, looked up): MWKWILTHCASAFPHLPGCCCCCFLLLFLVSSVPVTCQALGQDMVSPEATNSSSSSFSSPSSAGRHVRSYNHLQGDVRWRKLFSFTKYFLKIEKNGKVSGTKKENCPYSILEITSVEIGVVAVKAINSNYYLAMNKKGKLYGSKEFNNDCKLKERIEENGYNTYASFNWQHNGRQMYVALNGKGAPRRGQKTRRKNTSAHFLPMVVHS

[16] = system: glycogen synthase kinase-3 (GSK3A per assay name; protocol says GSK3B); assay: compounds binding glycogen synthase kinase-3 – biochemical, small-molecule microarray, 635 nm fluorescence, GSK3A, primary screen (AID 1103); details: fluorescence 635 nm, higher = more signal; also: the record names both GSK3A and GSK3B
[17] = target: Epidermal growth factor receptor (Homo sapiens) (UniProt P00533); assay: compounds binding epidermal growth factor receptor – biochemical, small-molecule microarray, 635 nm fluorescence, primary screen (AID 1104); details: EGFR binding, higher = more signal;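 also: score merges 667 nm emission intensity with spot signal to noise over triplicate slides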
Epidermal growth factor receptor (Homo sapiens), sequence (P00533 whole entry, looked up): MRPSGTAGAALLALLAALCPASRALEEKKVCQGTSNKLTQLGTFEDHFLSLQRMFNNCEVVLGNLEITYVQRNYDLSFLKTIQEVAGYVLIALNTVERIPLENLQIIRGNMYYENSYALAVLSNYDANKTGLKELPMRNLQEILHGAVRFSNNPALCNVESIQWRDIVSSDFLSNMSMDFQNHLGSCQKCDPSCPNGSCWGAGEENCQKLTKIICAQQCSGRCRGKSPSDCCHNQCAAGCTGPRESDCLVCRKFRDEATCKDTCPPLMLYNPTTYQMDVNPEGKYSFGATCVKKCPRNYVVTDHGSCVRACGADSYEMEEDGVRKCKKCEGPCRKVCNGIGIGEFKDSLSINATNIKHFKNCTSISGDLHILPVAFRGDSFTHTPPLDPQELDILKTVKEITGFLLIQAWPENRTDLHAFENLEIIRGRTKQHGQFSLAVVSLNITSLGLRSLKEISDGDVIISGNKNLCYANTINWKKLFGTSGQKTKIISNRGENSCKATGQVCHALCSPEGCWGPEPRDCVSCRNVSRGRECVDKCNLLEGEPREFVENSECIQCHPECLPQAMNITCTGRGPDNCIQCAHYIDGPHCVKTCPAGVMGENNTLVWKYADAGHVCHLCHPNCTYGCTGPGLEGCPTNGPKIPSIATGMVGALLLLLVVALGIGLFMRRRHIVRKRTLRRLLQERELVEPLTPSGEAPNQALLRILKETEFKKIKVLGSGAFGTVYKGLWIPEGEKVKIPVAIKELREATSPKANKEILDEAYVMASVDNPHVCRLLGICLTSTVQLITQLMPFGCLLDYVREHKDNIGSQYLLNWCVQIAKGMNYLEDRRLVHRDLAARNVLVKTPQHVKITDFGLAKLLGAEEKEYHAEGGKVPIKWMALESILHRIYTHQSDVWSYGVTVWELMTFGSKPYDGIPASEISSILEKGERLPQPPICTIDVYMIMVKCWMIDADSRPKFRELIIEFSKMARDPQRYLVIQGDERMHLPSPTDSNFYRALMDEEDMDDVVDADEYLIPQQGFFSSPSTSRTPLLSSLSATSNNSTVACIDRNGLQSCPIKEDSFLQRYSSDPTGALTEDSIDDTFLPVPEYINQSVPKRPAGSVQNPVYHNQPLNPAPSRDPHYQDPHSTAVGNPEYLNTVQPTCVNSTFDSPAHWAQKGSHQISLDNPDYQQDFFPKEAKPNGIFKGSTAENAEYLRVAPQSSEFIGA

[18] = target: Follistatin-related protein 3 (Homo sapiens) (UniProt O95633); assay: compounds binding follistatin-related protein 3 – biochemical, small-molecule microarray, 635 nm fluorescence, primary screen (AID 1105); details: FSTL3 binding, higher = more signal;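 also: score merges emission near 667 nm and signal to noise per printed spot across three slides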
Follistatin-related protein 3 (Homo sapiens), sequence (O95633 whole entry, looked up): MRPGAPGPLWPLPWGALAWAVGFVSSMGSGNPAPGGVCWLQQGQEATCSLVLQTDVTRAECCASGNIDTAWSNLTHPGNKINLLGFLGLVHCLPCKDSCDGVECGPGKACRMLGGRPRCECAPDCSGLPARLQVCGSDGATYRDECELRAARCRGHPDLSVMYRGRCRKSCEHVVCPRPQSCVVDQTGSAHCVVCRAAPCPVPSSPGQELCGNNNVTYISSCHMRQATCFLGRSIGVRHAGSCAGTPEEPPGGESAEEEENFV

[19] = target: Dickkopf-related protein 1 (Homo sapiens) (UniProt O94907); assay: small molecules binding DKK1 protein – biochemical, small-molecule microarray, 635 nm fluorescence scan, primary screen (AID 1106); details: higher = more signal;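 also: score merges emission near 667 nm with signal to noise over three replicate slides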
Dickkopf-related protein 1 (Homo sapiens), sequence (O94907 whole entry, looked up): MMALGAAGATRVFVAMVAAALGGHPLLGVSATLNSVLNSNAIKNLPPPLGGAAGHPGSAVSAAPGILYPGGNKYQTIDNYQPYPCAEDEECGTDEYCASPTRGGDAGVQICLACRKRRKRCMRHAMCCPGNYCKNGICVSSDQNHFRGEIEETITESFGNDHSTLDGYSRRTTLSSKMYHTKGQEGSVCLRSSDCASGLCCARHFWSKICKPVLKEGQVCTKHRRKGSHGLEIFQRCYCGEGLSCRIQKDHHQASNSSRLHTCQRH

[20] = system: Inhibin beta A chain (activin A); assay: small molecules binding activin A – biochemical, small-molecule microarray, 635 nm fluorescence scan, primary screen (AID 1107); details: INHBA, higher = more signal;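 also: mouse activin A protein probed at 4.33 µg/mL on printed slides; score merges bound-protein fluorescence near 667 nm with spot signal-to-noise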

Row | SMILES | composite z-score [1] | z-score [2] | z-score [3] | z-score [4] | composite z-score [5] | z-score [6] | composite z-score [7] | composite z-score [8] | composite z-score [9] | composite z-score [10] | composite z-score [11] | composite z-score [12] | composite z-score [13] | z-score [14] | composite z-score [15] | composite z-score [16] | composite z-score [17] | composite z-score [18] | composite z-score [19] | composite z-score [20]
1 | C[N+](C)(C)CCCCCCNC(=O)[C@H]1C[C@H]2C(=O)N[C@@H](CCCC[N+](C)(C)C)C(=O)N2[C@H]1c1cccc(OCCO)c1 | 1.46 and 0.0165 | -2.56 (inactive) and 0.455 (inactive) | -1.18 (inactive) and -0.331 (inactive) | 0.162 (inactive) and 1.01 (inactive) | 2.99 and 0.566 | 0.598 (inactive) and -0.404 (inactive) | -0.0589 and 0.582 | 1.94 and 0.904 | 1.01 and -0.0712 | -0.0703 and 0.127 | 1.73 and 1.42 | -0.0501 and 1.08 | -0.148 and 0.62 | -0.159 (inactive) and 0.257 (inactive) | 1.2 and 0.913 | 0.898 and 0.613 | 0.111 and 0.558 | 1.44 and 0.262 | 1.34 and 1.55 | 0.589 and 1.36
2 | C=CCN(CCCCC)C(=O)C(c1cccs1)N(C(=O)/C=C\C(=O)O)c1c(Cl)cccc1CO (stereo not given) | -0.399 and -0.874 | 0.0767 (inactive) and -0.389 (inactive) | -0.186 (inactive) and -0.149 (inactive) | -0.288 (inactive) and -0.446 (inactive) | 2.54 and 0.687 | -0.422 (inactive) and -0.448 (inactive) | 0.0503 and -0.151 | -2.9 and -1.86 | -0.864 and -1.23 | -0.348 and -0.216 | 1.04 and 0.231 | -0.0127 and -0.47 | 1.15 and 0.975 | 0.105 (inactive) and 1.15 (inactive) | -0.85 and -2.15 | -0.612 and -1.36 | -2.28 and -1.78 | -2.13 and -1.29 | -3.02 and -1.77 | -2.25 and -3.37
3 | C=CCN(C(=O)C1N(C(C)(C)CO)C(=O)C2C(C(=O)O)C3C=CC21O3)c1ccc(OC)cc1 (stereo not given) | -0.504 and -1.28 | 0.0659 (inactive) and 1.13 (inactive) | -1.08 (inactive) and 0.202 (inactive) | 0.558 (inactive) and 0.921 (inactive) | 0.841 and 0.2 | 2.3 (inactive) and 1.15 (inactive) | 0.0499 and 0.0174 | -2.91 and -3.66 | -0.702 and -1.29 | -0.263 and -0.315 | -0.138 and 0.012 | 0.0931 and -0.0192 | 1.23 and 1.02 | -1.01 (inactive) and 0.0922 (inactive) | -0.966 and -2.03 | -0.751 and -1.28 | -1.84 and -1.43 | -2.02 and -2.33 | -4.14 and -3.71 | -1.01 and -5.89
4 | C=CCN(CCCCC)C(=O)C1N(C(C)(C)CO)C(=O)C2C(C(=O)O)C3C=CC21O3 (stereo not given) | -1.11 and -1.37 | -0.447 (inactive) and -1.11 (inactive) | -0.342 (inactive) and -0.0005 (inactive) | -0.402 (inactive) and -0.177 (inactive) | -1.82 and -1.59 | -0.373 (inactive) and -0.262 (inactive) | -0.202 and -0.159 | -2.03 and -1.91 | -1.09 and -0.779 | -0.258 and -0.301 | -0.0662 and -1.13 | -0.706 and -0.0156 | 0.767 and 0.884 | 0.507 (inactive) and 0.484 (inactive) | -1.96 and -0.741 | -1.35 and -0.534 | -1.79 and -1.92 | -1.65 and -2.06 | -1.61 and -2.14 | -3.53 and -1.16
